Assay outcomes (PubChem)
Sa ugtP lethal = growth inhibition of ugtP-null S. aureus, primary screen, RN4220 ugtP deletion, OD600; growth inhibition, % (no concentration beside the values); 16 h; 330,000 tested, 0.54% active; in the data active means growth inhibition above about 68%;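 further: plate controls were untreated wells for no effect and antibiotic for full effect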
Sa RN4220 lethal = growth inhibition of S. aureus RN4220, primary screen, OD600; 330,000 tested, 0.33% active; AID 1259311, 2017; 16 h; inhibition, % (no concentration beside the values); in the data active means inhibition above about 85%;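 further: plate controls were untreated cells for no effect and reference antibiotic for full effect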
PriA SSB inh = inhibitors of Klebsiella pneumoniae PriA binding to SSB C-terminal tail, primary screen, biochemical, AlphaScreen. AID 1272365, 2023. 430,000 tested, 0.6% active. AlphaScreen SSBct-PriA binding, biotinylated peptide. inhibition, % at 33 µM; in the data active means inhibition mostly above about 37%, no sharp cut-off; inactive means mostly below about 20%;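 further: plate controls were negative control peptide for no effect and reference peptide for full effect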
CCHF vOTU inh = CCHFV vOTU protease inhibitors, primary screen, biochemical, Pep-AMC substrate, fluorescence | Crimean-Congo hemorrhagic fever virus L polyprotein viral ovarian tumor (vOTU) protease … | inhibition, % at 11.5 µM | 370,000 tested, 0.55% active | AID 651958, 2012; in the data active means inhibition above about 30%; further: 0% = vehicle wells with enzyme and 100% = no enzyme wells
VHR inh abs = VHR1 phosphatase inhibitors, primary screen, biochemical, absorbance, uHTS; 290,000 tested, 0.52% active; recombinant VHR phosphatase, pNPP absorbance; AID 1654, 2009; inhibition, % at 13.3 µM; Dual specificity protein phosphatase 3 (Homo sapiens), P51452; in the data active means inhibition above about 50%
Target sequence (P51452 whole entry, looked up): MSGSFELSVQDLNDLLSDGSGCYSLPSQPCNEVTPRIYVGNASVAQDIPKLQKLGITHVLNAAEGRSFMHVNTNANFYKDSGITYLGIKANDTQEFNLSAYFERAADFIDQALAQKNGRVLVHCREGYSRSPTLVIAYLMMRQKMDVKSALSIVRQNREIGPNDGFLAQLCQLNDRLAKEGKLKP
* marks the source's active call; other numbers are inactive results. Most compounds without a hit are left out; they make up all but 1.5% or so of the library.

`O=C(Nc1cccc(-c2nc3cccnc3s2)c1)c1cc2ccccc2oc1=O` gave PriA SSB inh -9.
O=C1c2ccccc2C(=O)N1OCc1cccc(Cl)c1 was read as Sa ugtP lethal 10, Sa RN4220 lethal 7, PriA SSB inh -2, CCHF vOTU inh -3 and VHR inh abs -28.
`O=C(NN=Cc1c(O)ccc2ccccc12)c1ccc[n+](CCO)c1` gave PriA SSB inh 41*.
Screening O=c1cc(-c2ccccc2)[nH]n1-c1nc2ccccc2[nH]1 returned Sa ugtP lethal -1, Sa RN4220 lethal 36, PriA SSB inh 69*, CCHF vOTU inh 9 and VHR inh abs 11.
`O=C(Nc1nc2ccccc2s1)C1CN(S(=O)(=O)C2CC2)C1` gave PriA SSB inh 11.
For Cc1cc(C=O)c(C)n1-c1ccc(Oc2ccc([N+](=O)[O-])cn2)cc1 the results were Sa ugtP lethal 1, Sa RN4220 lethal 8, PriA SSB inh -10, CCHF vOTU inh -5 and VHR inh abs -1.
Brc1cc2cccnc2c2ncccc12 was read as PriA SSB inh 151*.
FC(F)(F)c1ccc(Cl)c(NC(=S)NN=Cc2ccccc2C(F)(F)F)c1 was read as Sa ugtP lethal 86*, Sa RN4220 lethal 6 and PriA SSB inh -12.
For COc1ccc(C(=O)N2CCN(c3nccn3-c3ccc(C)cc3)CC2)c(OC)c1 the results were PriA SSB inh 38*.
CCCc1cc(=O)[nH]c(-n2nc(C)cc2NC(=O)C(=O)NCc2ccc(F)cc2)n1 was read as PriA SSB inh -14.
For CC(=O)Nc1ccc(-c2sc(Nc3cccc4ccccc34)n[n+]2-c2ccccc2)cc1 the results were PriA SSB inh 63*, CCHF vOTU inh 5 and VHR inh abs 21.
For CC(=O)Cc1nsc(NC(=O)c2cc(-c3ccc(Cl)cc3[N+](=O)[O-])oc2C)n1 the results were PriA SSB inh -9.
`Cc1csc(NC(=O)c2cc3ccccc3o2)n1` gave Sa ugtP lethal -18, Sa RN4220 lethal -4, PriA SSB inh -11 and CCHF vOTU inh 12.
Screening CC(=O)c1cccc(-c2ccc3c(=O)[nH]c(Nc4ccccc4)cc3c2)c1 returned Sa ugtP lethal -17, Sa RN4220 lethal -3, PriA SSB inh 5 and CCHF vOTU inh 104*.
CCN1CCN(C(=O)COc2ccc(S(=O)(=O)N3CCOCC3)cc2C)CC1 was read as Sa ugtP lethal 5, Sa RN4220 lethal 5, PriA SSB inh 4, CCHF vOTU inh 6 and VHR inh abs 54*.
For O=C(Nc1cc(C(F)(F)F)ccc1Cl)c1cc(N2CCCCC2)ncn1 the results were PriA SSB inh -5.
`CN(C)c1ccc(C=Cc2cc[n+](C)c3ccccc23)cc1` gave Sa ugtP lethal 93* and Sa RN4220 lethal 95*.
`CCC[n+]1c(C)sc2c3c(ccc21)CCCC3` gave Sa ugtP lethal 95*, Sa RN4220 lethal 97*, PriA SSB inh -11 and VHR inh abs 17.
`Cc1ccc(CSc2nnc(-c3ccncc3)n2C)cc1` gave Sa ugtP lethal 5, Sa RN4220 lethal 4, PriA SSB inh -9, CCHF vOTU inh -8 and VHR inh abs 36.
`COc1ccccc1NS(=O)(=O)c1ccc(N/N=C(\C)C(C)C)c([N+](=O)[O-])c1` gave CCHF vOTU inh 7 and VHR inh abs 13.
For O=C(Nn1c(=O)[nH]c2ccsc2c1=O)c1ccccc1 the results were Sa ugtP lethal 100*, Sa RN4220 lethal 98*, PriA SSB inh -7, CCHF vOTU inh 1 and VHR inh abs 6.
For CN(C)C(=O)Cn1cc(S(=O)(=O)Cc2ccccc2)c2ccccc21 the results were Sa ugtP lethal 5, Sa RN4220 lethal 2, PriA SSB inh 1, CCHF vOTU inh 1 and VHR inh abs 59*.
O=C(Nc1nc2c(s1)CN(C(=O)CCSc1ccccc1)CC2)c1cnccn1 was read as PriA SSB inh -6.
Screening CN(C)CCCNS(=O)(=O)c1ccc(NC2CCCCCC2)c([N+](=O)[O-])c1 returned Sa ugtP lethal -1, Sa RN4220 lethal 1, PriA SSB inh 6, CCHF vOTU inh 3 and VHR inh abs 52*.
COC(=O)CC1=C(C(=O)OC)C2(C(=O)N(C)c3ccccc32)C(C#N)=C(N)O1 (centres undefined) was read as Sa ugtP lethal 98*, Sa RN4220 lethal 98*, PriA SSB inh -5, CCHF vOTU inh 7 and VHR inh abs 15.
`CS(=O)(=O)N1CCC[C@H]1C(=O)Nc1nc2cc3c(cc2s1)OCO3` gave PriA SSB inh -2.
For Cc1cc(=O)[nH]c(-n2nc(C)c(CCC(=O)NCc3ccc4c(c3)OCO4)c2C)n1 the results were PriA SSB inh -8.
CC1CCCC(C)N1CC(O)COCC1COc2ccccc2O1 (centres undefined) was read as Sa ugtP lethal -4, Sa RN4220 lethal 1, PriA SSB inh 2, CCHF vOTU inh 13 and VHR inh abs 55*.
CC(C)(CO)NC(=O)Cc1ccc(NC(=O)NC(c2ccccc2)c2ccccc2)cc1 was read as PriA SSB inh -16.
For O=C(NNC1=C(C(=O)C(F)(F)F)CCC1)c1ccc(Cl)cc1 the results were Sa ugtP lethal 100*, Sa RN4220 lethal 101*, PriA SSB inh 13, CCHF vOTU inh -4 and VHR inh abs 29.
For O=C(CSc1ncnc2ccccc12)N1N=C(c2cccs2)C[C@H]1c1ccc(F)cc1 the results were PriA SSB inh -14.
Screening COc1cc(C)ccc1S(=O)(=O)NCc1cccs1 returned PriA SSB inh 35.
Screening COc1cc(CNc2ccc3[nH]c(=O)[nH]c3c2)ccc1OCc1ccc(F)cc1 returned Sa ugtP lethal -3, Sa RN4220 lethal 4, PriA SSB inh 19, CCHF vOTU inh -1 and VHR inh abs 12.
O=C(NNC(=O)c1cc(=O)c2ccccc2o1)c1ccc(=O)n(Cc2ccc(Cl)cc2)c1 was read as PriA SSB inh -5.
`ONC=NC(=S)Nc1ncc(C(F)(F)F)cc1Cl` gave PriA SSB inh 7.
